From PubChem BioAssay AID765 (NMMLSC, 2007) come the findings set out here.

A number with no mark means an inactive call. Calls of active or inactive are those of the source. No stated cut-off is given here; in the data, active means inhibition above about 31%; inactive means the rest.

N-formyl peptide receptor 2 (Homo sapiens), sequence (P25090 whole entry, looked up): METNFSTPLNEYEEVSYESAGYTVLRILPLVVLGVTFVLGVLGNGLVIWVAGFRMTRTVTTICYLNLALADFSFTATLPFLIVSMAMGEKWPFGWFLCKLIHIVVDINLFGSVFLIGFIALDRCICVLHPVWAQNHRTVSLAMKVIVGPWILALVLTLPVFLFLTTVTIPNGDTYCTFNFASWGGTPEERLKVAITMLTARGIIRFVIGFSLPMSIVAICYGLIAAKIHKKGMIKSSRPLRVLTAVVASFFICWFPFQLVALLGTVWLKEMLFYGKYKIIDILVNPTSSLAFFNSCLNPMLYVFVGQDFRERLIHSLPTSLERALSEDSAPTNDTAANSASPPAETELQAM

The assay addresses N-formyl peptide receptor 2 (Homo sapiens) (UniProt P25090). Description: human FPR2 ligand displacement single-point screen – cell-based, flow cytometry, single concentration (AID 765). The conditions noted are these: FPRL1-expressing cells, fluorescent ligand binding inhibition, hits give high values; at 5.1 µM unless noted.
In the case of `CCCC(CCC)C(=O)Nc1cc(-c2cn3cccnc3n2)ccc1OC`, the inhibition was 19.4% [at 6.1 µM].

As for `O=C(c1ccccc1)N1CCN(c2nc(-c3ccccc3)c3ccccc3n2)CC1`, the inhibition is -1.3% [at 5.6 µM].

With `CC(C)(C)OC(=O)N1CCN(c2nc(-c3ccccc3)c3cc(Br)ccc3n2)CC1`, the inhibition was -2.1% [at 4.7 µM].

For `COc1ccc(-c2cn3cccnc3n2)cc1NC(=O)c1cccc(Cl)c1`, the inhibition was 25.4% [at 5.9 µM].

As for `CN1CCN(c2nc(-c3ccccc3)c3cc(Cl)ccc3n2)CC1`, the inhibition was -15% [at 6.6 µM].

Consider `COc1ccccc1N1CCN(c2nc(-c3ccc(F)cc3)cc(C(F)(F)F)n2)CC1`, for which the inhibition is -8.4%.

Consider `FC(F)(F)c1nc(N2CCN(Cc3ccccc3)CC2)nc2c1CCCCC2`, for which the inhibition was 11.8% [at 5.7 µM].

As for `Clc1ccccc1-c1nc(N2CCN(c3ccccc3)CC2)nc2ccc(Br)cc12`, the inhibition was -7.9% [at 4.6 µM].

Turning to `COc1ccc(CC(=O)Nc2cc(-c3cn4cccnc4n3)ccc2OC)cc1`, the inhibition was 64.2% [at 5.7 µM] (active).

Turning to `CCC(CC)C(=O)Nc1cc(-c2cn3cccnc3n2)ccc1OC`, the inhibition was 11.5% [at 6.6 µM].

`CCOC(=O)N1CCN(c2nc(-c3ccccc3)c3cc(C)ccc3n2)CC1`: the inhibition was 3.4% [at 5.9 µM].

Take `Clc1cccc(-c2nc(N3CCN(Cc4ccccc4)CC3)nc3c2COc2ccccc2-3)c1`: the inhibition was 0.5% [at 4.7 µM].

For `O=C(O)CCC(=O)N1CCN(c2nc(-c3ccccc3)c3cc([N+](=O)[O-])ccc3n2)CC1`, the inhibition is 3.6%.

Take `COc1ccc(-c2cc(C(F)(F)F)nc(N3CCN(C(c4ccccc4)c4ccccc4)CC3)n2)cc1OC`: the inhibition was 25.4% [at 4.2 µM].

In the case of `O=C(O)CCC(=O)N1CCN(c2nc(-c3ccccc3)c3ccccc3n2)CC1`, the inhibition is -3.2% [at 5.7 µM].

For `COc1ccc(-c2cn3cccnc3n2)cc1NC(=O)c1cccc(C(F)(F)F)c1`, the inhibition was 3.7% [at 5.4 µM].

Take `COc1ccccc1-c1cc(C(F)(F)F)nc(N2CCN(Cc3ccccc3)CC2)n1`: the inhibition was 14.1% [at 5.2 µM].

Regarding `COc1ccc(-c2cn3cccnc3n2)cc1NC(=O)c1ccc(Br)cc1`, the inhibition is -12.5% [at 5.3 µM].

Take `O=C(O)CC1(CC(=O)N2CCN(c3nc(-c4ccccc4Cl)c4cc(Br)ccc4n3)CC2)CCCC1`: the inhibition is -5.2% [at 3.9 µM].

For `Cc1ccc2nc(N3CCN(C(=O)CCC(=O)O)CC3)nc(-c3ccccc3)c2c1`, the inhibition was 6.9% [at 5.5 µM].

Take `Clc1cccc(-c2nc(N3CCN(c4ccccc4)CC3)nc3c2COc2ccccc2-3)c1`: the inhibition was -0.8% [at 4.9 µM].

Turning to `O=C(c1cccc(F)c1)N1CCN(c2nc(-c3cccs3)cc(C(F)(F)F)n2)CC1`, the inhibition was -12.6%.

On to `CC(=O)N1CCN(c2nc(-c3ccccc3)c3cc(C)ccc3n2)CC1`, for which the inhibition was 5.6% [at 6.4 µM].

As for `Cc1ccc(-c2cc(C(F)F)nc(N3CCN(Cc4ccccc4)CC3)n2)cc1`, the inhibition was -4.2% [at 5.6 µM].

In the case of `O=C(N1CCN(c2nc(-c3ccccc3)c3ccccc3n2)CC1)C(F)(F)F`, the inhibition is 24.8% [at 5.8 µM].

On to `Fc1ccc(-c2cc(C(F)(F)F)nc(N3CCN(c4ccccc4)CC3)n2)cc1`, for which the inhibition was 1.9% [at 5.5 µM].

As to `COc1ccc(-c2cn3cccnc3n2)cc1NC(=O)C(C)C`, the inhibition was 25.1% [at 7.2 µM].

As for `FC(F)(F)c1cc(-c2ccco2)nc(N2CCN(C(c3ccccc3)c3ccccc3)CC2)n1`, the inhibition is -10.5% [at 4.8 µM].

In the case of `O=C(c1cccc(F)c1)N1CCN(c2nc(-c3ccc(F)cc3)cc(C(F)(F)F)n2)CC1`, the inhibition was 2.3% [at 5 µM].

With `CCC(=O)Nc1cc(-c2cn3cccnc3n2)ccc1OC`, the inhibition is 41.3% [at 7.5 µM] (active).

For the compound `Fc1ccc(-c2cc(C(F)(F)F)nc(N3CCN(C(c4ccccc4)c4ccccc4)CC3)n2)cc1`, the inhibition is -9.4% [at 4.5 µM].

Take `Cc1ccc(C(=O)N2CCN(c3nc(-c4ccccc4)c4cc(Br)ccc4n3)CC2)cc1`: the inhibition was 18% [at 4.6 µM].

In the case of `Cc1ccc2nc(N3CCN(C(=O)CCCC(=O)O)CC3)nc(-c3ccccc3)c2c1`, the inhibition is 1.1% [at 5.3 µM].

Usually inhibition stands for the change of the read-out against control, counted positive when it falls.
